Several values for one entry are separate records, joined by “and”; a condition that tells them apart may be missing. Equal values may be shown once. The panel holds about 83,000 compounds, 20% with a hit somewhere; the sample as a whole holds those more often.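 A percent growth of 40 corresponds to 60% growth inhibition; 0 means no net growth; -100 means all cells died. Active threshold: below 10.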 Activity calls are given as the source filed them.
Legend:
Assay in all cases: NCI-60 one-dose screen, 48 h (100 = growth as untreated, 0 = no growth, -100 = all killed)
T-47D breast = conditions: 10 µM unless noted
BT-549 breast = system: BT-549 breast
MDA-MB-435 melanoma = system: MDA-MB-435 melanoma
SW-620 colon = system: SW-620 colon
MCF7 breast = system: MCF7 breast
HCT-116 colon = system: HCT-116 colon
HCC-2998 colon = system: HCC-2998 colon
KM12 colon = system: KM12 colon

## COC(=O)Nc1nc2ccc(C(=O)c3ccccc3)cc2[nH]1
T-47D breast
  growth: 36.8% (inactive) and 82.6% (inactive) and 77.2% (inactive)
BT-549 breast; 10 µM unless noted
  growth: 63.9% (inactive) and 63% (inactive) and 51.4% (inactive)
MDA-MB-435 melanoma; 10 µM unless noted
  growth: -59.5% (active) and -46.6% (active) and -73% (active)
SW-620 colon; 10 µM unless noted
  growth: 24.2% (inactive) and 25% (inactive) and 19.4% (inactive)
MCF7 breast; 10 µM
  growth: 21.4% (inactive) and 18.4% (inactive) and 8.91% (active)
HCT-116 colon; 10 µM unless noted
  growth: 19.9% (inactive) and 9.73% (active) and 13.3% (inactive)
HCC-2998 colon; 10 µM unless noted
  growth: 57.3% (inactive) and 2.48% (active) and 23.8% (inactive)
KM12 colon; 10 µM unless noted
  growth: 11.2% (inactive) and -7.2% (active) and 3.76% (active)

## O=C1NC(=O)/C(=C/C=C/c2ccccc2)S1
T-47D breast
  growth: 60.7% (inactive)
MDA-MB-435 melanoma; 10 µM unless noted
  growth: 49.6% (inactive)
SW-620 colon; 10 µM unless noted
  growth: 61.4% (inactive)
MCF7 breast; 10 µM
  growth: 19.1% (inactive)
HCT-116 colon; 10 µM unless noted
  growth: 31.7% (inactive)
HCC-2998 colon; 10 µM unless noted
  growth: 13.2% (inactive)
KM12 colon; 10 µM unless noted
  growth: 38% (inactive)

## COc1ccccc1/C=C\C(=O)c1ccccc1
T-47D breast
  growth: 81.9% (inactive)
BT-549 breast; 10 µM unless noted
  growth: 83.2% (inactive)
MDA-MB-435 melanoma; 10 µM unless noted
  growth: 46.4% (inactive)
SW-620 colon; 10 µM unless noted
  growth: 2.63% (active)
MCF7 breast; 10 µM
  growth: 5.24% (active)
HCT-116 colon; 10 µM unless noted
  growth: 22% (inactive)
HCC-2998 colon; 10 µM unless noted
  growth: 97% (inactive)
KM12 colon; 10 µM unless noted
  growth: 29.5% (inactive)

## O=C(Nc1ccccc1)c1cc(Cl)ccc1O
BT-549 breast; 10 µM unless noted
  growth: 57.5% (inactive)
MDA-MB-435 melanoma; 10 µM unless noted
  growth: 39.3% (inactive)
SW-620 colon; 10 µM unless noted
  growth: 63.3% (inactive)
MCF7 breast; 10 µM
  growth: 81.9% (inactive)
HCT-116 colon; 10 µM unless noted
  growth: 51% (inactive)
HCC-2998 colon; 10 µM unless noted
  growth: 89.1% (inactive)
KM12 colon; 10 µM unless noted
  growth: 47% (inactive)

## CCOC(=O)/C(=C\c1ccc(-c2ccccc2)cc1)C(C)=O
T-47D breast
  growth: 105% (inactive)
BT-549 breast; 10 µM unless noted
  growth: 98.8% (inactive)
MDA-MB-435 melanoma; 10 µM unless noted
  growth: 98.9% (inactive)
SW-620 colon; 10 µM unless noted
  growth: 101% (inactive)
MCF7 breast; 10 µM
  growth: 93.3% (inactive)
HCT-116 colon; 10 µM unless noted
  growth: 103% (inactive)
HCC-2998 colon; 10 µM unless noted
  growth: 95.2% (inactive)
KM12 colon; 10 µM unless noted
  growth: 104% (inactive)

## CCCCCC(CCCCC)C(=O)O
T-47D breast
  growth: 100% (inactive)
MDA-MB-435 melanoma; 10 µM unless noted
  growth: 123% (inactive)
SW-620 colon; 10 µM unless noted
  growth: 110% (inactive)
MCF7 breast; 10 µM
  growth: 100% (inactive)
HCT-116 colon; 10 µM unless noted
  growth: 109% (inactive)
HCC-2998 colon; 10 µM unless noted
  growth: 119% (inactive)
KM12 colon; 10 µM unless noted
  growth: 109% (inactive)

## Cc1cc(N)c2ccccc2[n+]1CCCCCCCCCC[n+]1c(C)cc(N)c2ccccc21
T-47D breast
  growth: 5.34% (active) and -12.1% (active)
BT-549 breast; 10 µM unless noted
  growth: -29% (active) and -15.7% (active)
MDA-MB-435 melanoma; 10 µM unless noted
  growth: -77.2% (active) and 6.1% (active)
SW-620 colon; 10 µM unless noted
  growth: 11.6% (inactive) and 18.1% (inactive)
MCF7 breast; 10 µM
  growth: 11.9% (inactive) and -3.39% (active)
HCT-116 colon; 10 µM unless noted
  growth: 4.6% (active) and 3.4% (active)
HCC-2998 colon; 10 µM unless noted
  growth: 0.513% (active)
KM12 colon; 10 µM unless noted
  growth: -48.4% (active) and 6.86% (active)

## Cc1c2ccccc2c(C)c2c1ccc1ccccc12
T-47D breast
  growth: 65.3% (inactive)
BT-549 breast; 10 µM unless noted
  growth: 98.8% (inactive)
MDA-MB-435 melanoma; 10 µM unless noted
  growth: 92% (inactive)
SW-620 colon; 10 µM unless noted
  growth: 99.9% (inactive)
MCF7 breast; 10 µM
  growth: 32.2% (inactive)
HCT-116 colon; 10 µM unless noted
  growth: 81.3% (inactive)
HCC-2998 colon; 10 µM unless noted
  growth: 104% (inactive)
KM12 colon; 10 µM unless noted
  growth: 89.3% (inactive)

## NC(=O)/C=C/C(=O)c1c(Cl)cccc1Cl
T-47D breast
  growth: -62.4% (active)
BT-549 breast; 10 µM unless noted
  growth: -42.4% (active)
MDA-MB-435 melanoma; 10 µM unless noted
  growth: -68% (active)
SW-620 colon; 10 µM unless noted
  growth: -71% (active)
MCF7 breast; 10 µM
  growth: -68.9% (active)
HCT-116 colon; 10 µM unless noted
  growth: -100% (active)
HCC-2998 colon; 10 µM unless noted
  growth: -98.6% (active)
KM12 colon; 10 µM unless noted
  growth: -51.4% (active)

## S=C(N/N=C/c1ccccn1)Nc1ccccn1
T-47D breast
  growth: 31% (inactive)
BT-549 breast; 10 µM unless noted
  growth: 38.1% (inactive)
MDA-MB-435 melanoma; 10 µM unless noted
  growth: 47.4% (inactive)
SW-620 colon; 10 µM unless noted
  growth: 32.8% (inactive)
MCF7 breast; 10 µM
  growth: 14.3% (inactive)
HCT-116 colon; 10 µM unless noted
  growth: 1.18% (active)
HCC-2998 colon; 10 µM unless noted
  growth: 25.2% (inactive)
KM12 colon; 10 µM unless noted
  growth: 29.7% (inactive)

## COc1ccc(-c2cscc2N)cc1
BT-549 breast; 10 µM
  growth: 69.5% (inactive)
BT-549 breast; 100 µM
  growth: -32.7% (active)
MDA-MB-435 melanoma; 10 µM
  growth: 79.1% (inactive)
MDA-MB-435 melanoma; 100 µM
  growth: 30.4% (inactive)
SW-620 colon; 10 µM
  growth: 88.5% (inactive)
SW-620 colon; 100 µM
  growth: 48.4% (inactive)
MCF7 breast; 10 µM
  growth: 47.3% (inactive)
MCF7 breast; 100 µM
  growth: 19.9% (inactive)
HCT-116 colon; 10 µM
  growth: 73.3% (inactive)
HCT-116 colon; 100 µM
  growth: 26.4% (inactive)
HCC-2998 colon; 10 µM
  growth: 80.1% (inactive)
HCC-2998 colon; 100 µM
  growth: 39.6% (inactive)
KM12 colon; 10 µM
  growth: 69.6% (inactive)
KM12 colon; 100 µM
  growth: 21.1% (inactive)

## O=C(Nc1ccc(F)cc1)ON=C1CCCCC1
T-47D breast
  growth: 79% [100 µM] (inactive)
BT-549 breast; 10 µM unless noted
  growth: 106% [100 µM] (inactive)
MDA-MB-435 melanoma; 10 µM unless noted
  growth: 98.1% [100 µM] (inactive)
SW-620 colon; 10 µM unless noted
  growth: 99.8% [100 µM] (inactive)
MCF7 breast; 100 µM
  growth: 98.2% (inactive)
HCT-116 colon; 10 µM unless noted
  growth: 99.2% [100 µM] (inactive)
HCC-2998 colon; 10 µM unless noted
  growth: 106% [100 µM] (inactive)
KM12 colon; 10 µM unless noted
  growth: 92.9% [100 µM] (inactive)

## O=C(/C=C/c1cccc(Cl)c1)c1ccccc1
BT-549 breast; 10 µM unless noted
  growth: 98.4% (inactive) and 85.2% (inactive)
MDA-MB-435 melanoma; 10 µM unless noted
  growth: 88.1% (inactive) and 59.8% (inactive)
SW-620 colon; 10 µM unless noted
  growth: 52.8% (inactive) and 39.4% (inactive)
MCF7 breast; 10 µM
  growth: 31.4% (inactive) and 15.7% (inactive)
HCT-116 colon; 10 µM unless noted
  growth: 12.3% (inactive) and -17.1% (active)
HCC-2998 colon; 10 µM unless noted
  growth: 92.5% (inactive)
KM12 colon; 10 µM unless noted
  growth: 63.2% (inactive) and 30.8% (inactive)

## O=C(Nc1ccccc1)Oc1c(Cl)c(Cl)c(Cl)c(Cl)c1Cl
BT-549 breast; 10 µM unless noted
  growth: 98.7% (inactive) and 88.5% (inactive)
MDA-MB-435 melanoma; 10 µM unless noted
  growth: 109% (inactive) and 98.8% (inactive)
SW-620 colon; 10 µM unless noted
  growth: 101% (inactive) and 102% (inactive)
MCF7 breast; 10 µM
  growth: 98.1% (inactive) and 91.5% (inactive)
HCT-116 colon; 10 µM unless noted
  growth: 105% (inactive) and 101% (inactive)
HCC-2998 colon; 10 µM unless noted
  growth: 112% (inactive) and 108% (inactive)
KM12 colon; 10 µM unless noted
  growth: 100% (inactive) and 97.5% (inactive)

## Cc1ccc(N=C=C(c2ccccc2)c2ccccc2)cc1
BT-549 breast; 10 µM unless noted
  growth: 91.9% (inactive)
MDA-MB-435 melanoma; 10 µM unless noted
  growth: 79.9% (inactive)
SW-620 colon; 10 µM unless noted
  growth: 35.8% (inactive)
MCF7 breast; 10 µM
  growth: 68.5% (inactive)
HCT-116 colon; 10 µM unless noted
  growth: 15.9% (inactive)
HCC-2998 colon; 10 µM unless noted
  growth: 101% (inactive)
KM12 colon; 10 µM unless noted
  growth: 95% (inactive)

Reference: PubChem BioAssay (NCI)
